Test results: PubChem BioAssay AID493169 (National Center for Advancing Translational Sciences (NCATS), 2011)
Results filed as inconclusive are left out. Unmarked numbers belong to inactive results. Activity calls are given as the source filed them. Calls follow the shape of the dose curve; as a rule, active = well fitted inhibition curve with a large enough effect; inconclusive = small, poorly fitted or top-dose-only effect; inactive = flat fitted curve, though single readings scatter.

Assay: CHOP2 Reporter Counterscreen Assay for Inhibitors of Ubiquitin-specific Protease USP2a;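 also: activated enterokinase alone at 50 pM in a cell-free format rather than USP2a or CHOP2; nearly all actives have a fitted effect of over 55% in size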
Details: purified enterokinase, fluorogenic substrate, 485/531 nm; series mostly up to 38.3 µM; activity change, negative = inhibition: at the top concentration
In short: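 Cell-free counterscreen with pre-activated enterokinase alone (50 pM final) in 20mM Tris-HCl pH 8.0, 2mM CaCl2, 2mM beta-mercaptoethanol, 0.05% CHAPS; compound preincubation 30 min RT, reporter substrate 25nM final, fluorescence read after 10 min (Ex 485/Em 531).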
% is scaled to controls: 0 for no effect and ±100 for the full control effect; potency is read from the fitted curve at half-maximal effect.

SMILES	activity change, negative = inhibition	Potency
COc1ccc(S(=O)(=O)N(C)CC(=O)Nc2cccc(C(C)=O)c2)cc1Cl	-1.62%	
COc1ccc(-c2csc(Nc3ccc(S(=O)(=O)Nc4cc(OC)nc(OC)n4)cc3)n2)cc1	-19%	
O=C(NN1C(=O)/C(=C/C=C/c2ccco2)SC1=S)c1ccncc1		2.51 µM (active)
Cc1cccc(N=C2NC(=O)/C(=C/C=C/c3ccco3)S2)c1		10 µM (active)
CC(=O)Nc1cc[n+](CC(=O)c2ccc(Cl)cc2)cc1	-1.03%	
